# Only a selection was taken, and hits are over-represented in it overall.
# C diff growth: C. difficile growth inhibition. growth activity, negative = inhibition, % at 16 µg/mL (by protocol). AID 1259249. hit rate 0.25% among 86,000. Clostridium difficile clinical isolate growth, OD600, 24 h; stronger effect = lower value;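 active means mean growth activity at or below -80% and every replicate also at or below -80%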;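 further: 0% = DMSO wells and -100% = levofloxacin 16 µg/mL wells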
# Active calls of the source: *; ! = not confirmed by another sample.
SMILES,C diff growth
COc1cccc(NC(=O)N2CC3(C2)[C@@H](c2ccccc2)[C@@H](CO)N3C(=O)C2CCC2)c1,-2
COc1ccc(C#Cc2ccc([C@H]3[C@@H](CO)N4CCCCN(C(=O)Nc5cccc(F)c5)C[C@H]34)cc2)cc1,-89*
O=C(C[C@H]1CC[C@@H]2[C@H](COC[C@H](O)CN2C(=O)Nc2ccc(C(F)(F)F)cc2)O1)NCC1CC1,-23
C[C@@H]1CCCCO[C@@H](CN(C)CC2CC2)[C@H](C)CN([C@@H](C)CO)C(=O)c2cc(NC(=O)Nc3ccc(C(F)(F)F)cc3)ccc2O1,4
CC(=O)N1[C@H](CO)[C@H](c2ccccc2)C12CN(C(=O)Cc1ccccc1)C2,-2
CCCC#Cc1cnc2c(c1)C(=O)N([C@@H](C)CO)C[C@H](C)[C@H](CN(C)C(=O)Nc1ccc(OC)cc1)O2,-5
COc1ccc2c3c(n(C)c2c1)[C@@H](CO)N(C(=O)Nc1ccc(F)cc1)CC31CCN(Cc2cccnc2)CC1,-8
O=C(C[C@H]1C[C@@H]2c3cc(NC(=O)Nc4ccccc4)ccc3O[C@@H]2[C@H](CO)O1)NCC(F)(F)F,-3
Cc1cccc(-c2ccc(C3[C@@H]4CN(Cc5ccccc5F)C[C@H]3N4)cc2)c1 (stereo not given in full),-98*
COc1ccc2c3c(n(C)c2c1)[C@@H](CO)N(C(=O)c1ccccn1)CC31CCN(C)CC1,-1
C[C@H](CO)N1C[C@H](C)[C@H](CN(C)Cc2ccccc2)Oc2c(NC(=O)Nc3ccc(C(F)(F)F)cc3)cccc2C1=O,13
COc1ccc(NC(=O)N2CCCCN3[C@H](C2)[C@@H](c2ccc(C#Cc4ccccc4)cc2)[C@@H]3CO)cc1,23
C[C@@H]1CCCCO[C@@H](CN(C)Cc2ccc3c(c2)OCO3)[C@@H](C)CN([C@H](C)CO)C(=O)c2cc(NC(=O)Nc3ccc(C(F)(F)F)cc3)ccc2O1,-5
C[C@@H]1CN([C@H](C)CO)S(=O)(=O)c2ccc(C#CC(C)(C)O)cc2O[C@@H]1CN(C)C(=O)C1CCCCC1,-3
CC(C)CC#Cc1ccc([C@@H]2[C@H](CO)N3CCCCN(C(=O)Nc4ccccc4)C[C@@H]23)cc1,-98*
C[C@@H]1CN([C@@H](C)CO)C(=O)c2cc(NC(=O)Nc3ccc(C(F)(F)F)cc3)ccc2O[C@@H](C)CCCCO[C@@H]1CN(C)CC1CCCCC1,-12
O=C(C1CCCC1)N1C[C@@H]2N[C@H](C1)C2c1ccc(/C=C/c2ccccc2)cc1 (stereo not given in full),4
Fc1cccc(CN2[C@@H]3CNC[C@H]2C3c2ccc(-c3ccccc3)cc2)c1 (stereo not given in full),40
CNC(=O)C[C@H]1CC[C@H]2[C@@H](COC[C@H](O)CN2C(=O)Nc2ccc3c(c2)OCO3)O1,3
O=S(=O)(c1ccc(-c2ccccc2)cc1)N1C[C@@H]2N[C@H](C1)C2c1ccc(-c2ccccc2)cc1 (stereo not given in full),13
C[C@@H]1CCCCO[C@@H](CN(C)Cc2ccc(C(F)(F)F)cc2)[C@H](C)CN([C@@H](C)CO)C(=O)c2cc(NC(=O)Nc3ccc(C(F)(F)F)cc3)ccc2O1,19
O=C(Nc1cccc(F)c1)N1CCCCN2[C@H](CO)[C@H](c3ccc(-c4ccncc4)cc3)[C@H]2C1,-3
COc1cccc(CN2CC3(CCN(C(C)=O)CC3)c3c(n(C)c4cc(OC)ccc34)[C@@H]2CO)c1,11
CCS(=O)(=O)Nc1ccc2c(c1)C(=O)N(C)[C@H]1CC[C@H](CC(=O)NC)O[C@@H]1CO2,3
CCCN1[C@@H]2c3ccc(-c4ccc(F)cc4)c(=O)n3C[C@H]1[C@H](CO)[C@H]2C(=O)NCC,-2
SMILES,C diff growth
C[C@H](CO)N1C[C@H](C)[C@@H](CN(C)C(=O)c2ccc(F)cc2)Oc2cc(C3=CCCCC3)ccc2S1(=O)=O,3
CNC(=O)C[C@H]1CC[C@H]2[C@@H](COC[C@H](O)CN2C(=O)Nc2ccc(Cl)c(Cl)c2)O1,-28
CCNC(=O)C[C@H]1CC[C@H]2[C@@H](COC[C@@H](O)CN2C(=O)Nc2ccc(C(F)(F)F)cc2)O1,-102*!
CO[C@H]1CN(C)C(=O)c2ccc(NC(=O)Nc3ccc(Cl)c(Cl)c3)cc2OC[C@H](C)NC[C@@H]1C,-99*
C[C@@H]1CN([C@@H](C)CO)C(=O)c2cc(NC(=O)Nc3ccc(C(F)(F)F)cc3)ccc2O[C@@H](C)CCCCO[C@H]1CN(C)Cc1ccc2c(c1)OCO2,-92*
COc1ccc(C#Cc2ccc([C@@H]3[C@H](CO)N4CCCCN(C(=O)Nc5cccc(F)c5)C[C@@H]34)cc2)cc1,-85*
CCC(=O)Nc1ccc2c(c1)OC[C@H](C)N(C(=O)Cc1cccnc1)C[C@H](C)[C@@H](OC)CN(C)C2=O,1
